Experiment [1] has as its system Zika virus NS2B-NS3 protease (unlinked complex). Nature of the experiment: Primary screen GU Rhodamine qHTS for Zika virus inhibitors: Unlinked NS2B-NS3 protease assay (AID 1347159). Further: nearly all actives have a fitted effect of over 60% in size. The method in brief: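 Noncovalent NS2B hydrophilic domain–NS3 protease domain complex (25 nM) preincubated 15 min at room temperature with compounds (up to 114 microM) in 10 mM Tris-HCl pH 8.0, 0.01% Tween 20; 1.5 microM Rhodamine110 substrate added, fluorescence change over 15 min fitted to Hill equation.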
On the technique in general: Quantitative high-throughput screening tests each substance at several concentrations.

Experiment [2] relates to Zika virus NS2B-NS3 protease (linked construct). The experiment is described as follows: Primary screen NINDS Rhodamine qHTS for Zika virus inhibitors (AID 1347160). Further: nearly all actives have a fitted effect of over 55% in size. The method in brief:
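Purified linked NS2B-NS3 protease (NS2B hydrophilic domain joined to NS3 protease by flexible linker), 25 nM in 10 mM Tris-HCl pH 8.0, 0.01% Tween 20. Compounds titrated, 15 min preincubation at room temperature; 1.5 microM Rhodamine110 substrate, FITC fluorescence change over 15 min.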

Inconclusive results are not listed. Values without a mark were called inactive. Activity calls are given as the source filed them. The call rests on the fitted dose curve; in most records, active means well fitted inhibition curve with a large enough effect; inconclusive means small, poorly fitted or top-dose-only effect; inactive means no such curve, though single readings can be large or run the other way.
On the % scale 0 is the no-effect control and ±100 the full control effect; potency means the concentration at half of the fitted maximal effect.

For `CC#CC(=O)Nc1ccc2ncnc(Nc3cccc(Br)c3)c2c1`, the Potency entry in experiment [1] and in experiment [2] was “inactive” throughout.

On to `C=CCCN1CCC2(CC1)CN(C(=O)c1c(F)cccc1F)c1ccc(Cl)cc12`, for which the Potency entry in experiment [1] and in experiment [2] was “inactive” in each case.

Consider `C=C1C(=O)OC2/C=C(\C)CC3C=C(CC/C=C(\C)CCC12)C(=O)O3` (stereo unspecified), for which the Potency result in experiment [1] and in experiment [2] was “inactive” throughout.

For the molecule `CC1=CC2/C=C(\C)CCC(O)C(=O)C(O)CC(=O)C23C(=O)NC(CC(C)C)C3C1C` (stereo unspecified), the Potency result in experiment [1] and in experiment [2] was “inactive” each time.

For the molecule `CC(NCCCc1cccc(C(F)(F)F)c1)c1cccc2ccccc12` (stereo unspecified), the Potency entry in experiment [1] and in experiment [2] was “inactive” each time.

For `Clc1cccc(COc2cncc(N3CCNCC3)n2)c1`, the Potency result in experiment [1] and in experiment [2] was “inactive” throughout.

Consider `CCC(=O)N1CCOc2c(cc(-c3ccc(OC)c(OC)c3)cc2OC[C@H]2CCCN(C)C2)C1`, for which the Potency entry in experiment [1] and in experiment [2] was “inactive” in each case.

In the case of `CC(=O)NCc1cccc(OC[C@@H](O)CNCCc2ccc(NS(=O)(=O)c3ccccc3)cc2)c1`, the Potency result in experiment [1] and in experiment [2] was “inactive” in each case.

On to `O=c1nc(-c2ccccn2)sc2ccccc12`, for which the Potency entry in experiment [1] and in experiment [2] was “inactive” in each case.

As to `CC[C@H](C)/C=C(C)/C=C/C1=CC2=C(Cl)C(=O)[C@](C)(O)[C@H](OC(C)=O)[C@H]2CO1`, the Potency in experiment [1] was 10 µM (active); in experiment [2], 11.2 µM (active).

For the molecule `O=C(Nc1ccc(Cl)cc1)C1CCCN(C(=O)c2cccc(-c3ccco3)c2)C1` (stereo unspecified), the Potency result in experiment [1] and in experiment [2] was “inactive” each time.

On to `Cn1nc(C(C)(C)C)cc1C(=O)N[C@@H](Cc1cccc(Cl)c1)C(=O)NCC#N`, for which the Potency entry in experiment [1] and in experiment [2] was “inactive” in each case.

As to `CCOC(=O)C1=Cc2ccc(C(F)(F)C(F)(F)F)cc2N=C(N)C1`, the Potency entry in experiment [1] and in experiment [2] was “inactive” throughout.

Consider `CC[C@H]1OC(=O)[C@H](C)[C@@H](O[C@H]2C[C@@](C)(OC)[C@@H](O)[C@H](C)O2)[C@H](C)[C@@H](O[C@H]2O[C@H](C)C[C@H](N(C)C)[C@H]2O)[C@](C)(O)C[C@@H](C)C(=O)[C@H](C)[C@@H](O)[C@]1(C)O`, for which the Potency entry in experiment [1] and in experiment [2] was “inactive” in each case.

Consider `CCC(CC)C(=O)OC12C(OC(=O)C(C)C)C(C)C3(O)C(C=C(CO)CC4(O)C(=O)C(C)=CC43)C1C2(C)C` (stereo unspecified), for which the Potency entry in experiment [1] and in experiment [2] was “inactive” throughout.

As for `CC(C)=CCCC1(C)/C=C/C(OC(=O)C=C(C)C)C(C)(O)/C=C/C(=O)/C(CO)=C\C1` (stereo unspecified), the Potency result in experiment [1] and in experiment [2] was “inactive” each time.

Regarding `CC(C)CCCCC(=O)N[C@@H](CO)C(=O)N[C@@H](CC(C)C)C(=O)[C@@]1(CO)CO1`, the Potency result in experiment [1] and in experiment [2] was “inactive” in each case.

For the molecule `C=C(C)C(=O)O[C@H]1[C@H]2C(=C)C(=O)O[C@@H]2/C=C(\CO)CC/C=C(/C=O)[C@@H]1O`, the Potency entry in experiment [1] and in experiment [2] was “inactive” throughout.

Regarding `Cc1nc(NC(=O)N2CCC[C@H]2C(N)=O)sc1-c1ccnc(C(C)(C)C(F)(F)F)c1`, the Potency result in experiment [1] and in experiment [2] was “inactive” in each case.

Regarding `COc1ccc(NC(=O)C2C[C@H](C)CC[C@H]2C(C)C)cc1` (stereo partly specified), the Potency result in experiment [1] and in experiment [2] was “inactive” throughout.

As to `COc1ccc2c(c1)C(C(=O)N(Cc1ccc(N(C)C)cc1)c1ccc(C(C)C)cc1)CCC2` (stereo unspecified), the Potency entry in experiment [1] and in experiment [2] was “inactive” in each case.

On to `CC1(C)CC[C@]23CO[C@@]4(CCC5[C@@]6(C)CC[C@H](O[C@@H]7OC[C@H](O[C@@H]8O[C@H](CO)[C@@H](O)[C@H](O)[C@H]8O[C@@H]8OC[C@@H](O)[C@H](O)[C@H]8O)[C@H](O)[C@H]7O)[C@@](C)(CO)C6CC[C@@]5(C)[C@]4(C)CC2=O)[C@@H]3C1` (stereo partly specified), for which the Potency result in experiment [1] and in experiment [2] was “inactive” throughout.

In the case of `COc1ccc([C@H](Cc2ccncc2)c2ccccc2)cc1OC1CCCC1`, the Potency result in experiment [1] and in experiment [2] was “inactive” each time.

As to `CC(=O)O[C@@H]1[C@H](O[C@@H]2O[C@@H](CO)[C@H](O)[C@H]2O)[C@@H](O[C@@H]2O[C@@H](C)[C@H](O[C@@H]3OC[C@@H](O)[C@H](O)[C@H]3O)[C@@H](O)[C@H]2O)[C@H](OC(=O)[C@]23CCC(C)(C)C[C@H]2C2=CCC4[C@@]5(C)CC[C@H](O[C@@H]6O[C@H](C(=O)O)[C@@H](O)[C@H](O)[C@H]6O[C@@H]6O[C@H](CO)[C@H](O)[C@H](O)[C@H]6O)[C@@](C)(C=O)C5CC[C@@]4(C)[C@]2(C)C[C@H]3O)O[C@@H]1C` (stereo partly specified), the figures for the activity change, negative = inhibition in experiment [1] and in experiment [2] were 1.92% [at 19.1 µM] and 10.8% [at 10.7 µM], respectively.

As to `CC(C)=C1C[C@@]2(C)C(=CC1=O)CC[C@@H](OC(=O)/C(C)=C/CO)[C@@H]2C`, the Potency result in experiment [1] and in experiment [2] was “inactive” throughout.

Take `CCC(C)c1ccc(NC(=O)Cn2cnc3c2c(=O)n(C)c(=O)n3C)cc1` (stereo unspecified): the Potency entry in experiment [1] and in experiment [2] was “inactive” in each case.

For `CCOC(=O)N1c2ccc(C(F)(F)F)cc2C(N(Cc2cc(C(F)(F)F)cc(C(F)(F)F)c2)C(=O)OC)CC1CC` (stereo unspecified), the Potency result in experiment [1] and in experiment [2] was “inactive” throughout.

Regarding `O=C(Nc1cccnc1)c1cc(-c2ccnc(F)c2)ccc1OCc1ccccc1`, the Potency result in experiment [1] and in experiment [2] was “inactive” in each case.
